Screening data from PubChem BioAssay.
This excerpt belongs to a sample that is enriched for hits.
Menin-MLL FL inh = qHTS Assay for Inhibitors Targeting the Menin-MLL Interaction in MLL Related Leukemias: Competition With Fluorescein Labeled MLL-derived Peptide; Fluorescence polarization, fluorescein-MLL peptide displacement from menin; FP activity change, % at 61.4 µM; 290,000 tested, under 10 active; active means well fitted curve in the direction sought with a large enough effect in the polarisation, not every such curve was filed as active; inconclusive means small, poorly fitted or top-dose-only effect, or effect the other way, or a change in a side signal; inactive means no such curve, though single readings can be large or run the other way; the % refers to the polarisation; further: % of control where 0% means no effect
MLL CXXC-DNA inh = qHTS Fluorescence Polarization Assay for Inhibitors of MLL CXXC domain - DNA interaction | Potency, µM (top dose mostly 115 µM), inactives show at the top dose activity change, negative = inhibition, usual class: inhibitors | AID 2662, 2010 | 0.037% of 290,000 active | Histone-lysine N-methyltransferase 2A (Homo sapiens), Q03164 | MLL-CXXC / FITC-HOXA9 DNA fluorescence polarization; active means well fitted inhibition curve with a large enough effect in the polarisation, with a control signal flat, not every such curve was filed as active; inconclusive means small, poorly fitted or top-dose-only effect, or effect the other way, or a change in a side signal; inactive means no such curve, though single readings can be large or run the other way; the % refers to the polarisation; further: potency means the concentration at half of the fitted maximal effect
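Fluorescence polarization: 7 uM MLL-CXXC (stock) preincubated 5 min with compounds, then 50 nM fluorescein-HOX-A9 DNA (stock) added; 30 min ambient. Buffer 50 mM Tris-HCl pH 7.5, 50 mM NaCl, 1 mM DTT, 0.05% BSA.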
LMNA splice mod = qHTS Assay for Modulators of Lamin A Splicing | 0.01% of 200,000 active | HeLa LMNA splicing GFP/RFP minigene ratio, 48 h | AID 1487, 2009 | Potency, µM (series often up to 46.1 µM), inactives show at the highest dose ratio change, negative = inhibition, actives largely listed as inhibitors; active means well fitted inhibition curve with a large enough effect in the signal ratio, with a control signal flat, not every such curve was filed as active; inconclusive means small, poorly fitted or top-dose-only effect, or effect the other way, or a change in a side signal; the % refers to the signal ratio; further: potency means the concentration at half of the fitted maximal effect; on the % scale 0 is the no-effect control and ±100 the full control effect
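S3 HeLa stable clones carrying a lamin A-EGFP splicing minigene plus DsRed2 were seeded at 600 cells/well in Opti-MEM with 2% FBS, pin-dosed and incubated 48 h at 37°C. Acumen cytometry (488 nm) gave the GFP/RFP total-intensity ratio.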
Menin-MLL TR inh = qHTS Assay for Inhibitors Targeting the Menin-MLL Interaction in MLL Related Leukemias: Competition With Texas Red Labeled MLL-derived Mutant Peptide. Potency, µM (top dose mostly 61.6 µM), without a hit: top-dose FP activity change, negative = inhibition, actives largely listed as inhibitors. O00255. Menin + Texas Red MLL mutant peptide, fluorescence polarization. 0.23% of 270,000 active; active means well fitted inhibition curve with a large enough effect in the polarisation, with a control signal flat, not every such curve was filed as active; inconclusive means small, poorly fitted or top-dose-only effect, or effect the other way, or a change in a side signal; inactive means no such curve, though single readings can be large or run the other way; the % refers to the polarisation; further: potency means the concentration at half of the fitted maximal effect; % of control where 0% means no effect
MLL CXXC FP-Fl = qHTS Fluorescence Polarization (FP) Assay for Inhibitors of MLL CXXC domain - DNA interaction: Fluorescein FP; shares compounds with MLL CXXC-DNA inh; MLL CXXC-DNA binding, fluorescein FP; AID 624160, 2012; 70% of 200 active; Potency, µM (highest dose often 345 µM), for the others: at the highest dose activity change, negative = inhibition, usual class: inhibitors; further: potency means the concentration at half of the fitted maximal effect; nearly all actives have a fitted effect of over 80% in size
MLL CXXC TxRed = qHTS Fluorescence Polarization (FP) Assay for Inhibitors of MLL CXXC domain - DNA interaction: Texas Red FP; 40% of 200 active; Potency, µM (titrated, usually from 345 µM), inactives show at the top dose activity change, negative = inhibition, hits mostly inhibitors; shares compounds with MLL CXXC-DNA inh; MLL CXXC-DNA binding, Texas Red fluorescence polarization; AID 624161, 2012; further: potency means the concentration at half of the fitted maximal effect; on the % scale 0 is the no-effect control and ±100 the full control effect; nearly all actives have a fitted effect of over 75% in size
MLL CXXC HTRF = qHTS Fluorescence Polarization (FP) Assay for Inhibitors of MLL CXXC domain - DNA interaction: HTRF Assay | shares compounds with MLL CXXC-DNA inh | MLL CXXC-DNA binding, HTRF, biochemical | Potency, µM (titrated, usually from 172 µM), for the others: at the highest dose activity change, negative = inhibition, most hits filed as inhibitors | 30% of 210 active | AID 624162, 2012; further: on the % scale 0 is the no-effect control and ±100 the full control effect; nearly all actives have a fitted effect of over 80% in size
Starred values were filed as active, the others as inactive; ? = inconclusive; / = not tested or not shown; [ ] = dose if it differs, or a comment. Unless noted, the call rests on the fitted dose curve; in most records, active means well fitted inhibition curve with a large enough effect; inconclusive means small, poorly fitted or top-dose-only effect; inactive means no such curve, though single readings can be large or run the other way.

SMILES	Menin-MLL FL inh	MLL CXXC-DNA inh	LMNA splice mod	Menin-MLL TR inh	MLL CXXC FP-Fl	MLL CXXC TxRed	MLL CXXC HTRF
CN1[C@@H]2CC(OC(=O)[C@H](CO)c3ccccc3)C[C@@H]1[C@H]1O[C@H]12 (stereo partly specified)	-22.9	/	/	6.4%[24.8 µM]	/	/	/
COc1ccc(N=Cc2c(O)n(Cc3ccccc3)c(=S)[nH]c2=O)c(OC)c1	?	31.6µM*	/	/	159µM*	-1.1%	8.1%
O=P(O)(O)CCCl	-1.0	/	/	-6.2%	/	/	/
Cc1cc(/C=C2\C(=O)NC(=O)N(c3ccc(F)cc3)C2=O)c(C)n1-c1cccc(C(=O)O)c1	8.2	-18.6%	11.3%[9.22 µM]	9.8%	/	/	/
Cc1ccc(N2C(=O)NC(=O)/C(=C\c3cn(CC(=O)O)c4ccccc34)C2=O)cc1	16.4	?	/	56.7%	14.2µM*	71.1µM*	-60.1%
CCOC(=O)N1C(C)CN(/[N+]([O-])=N/Oc2ccc([N+](=O)[O-])cc2[N+](=O)[O-])CC1C (stereo unspecified)	3.3	/	/	?	/	/	/
C[C@@H](C(=O)O)c1ccc(C(=O)c2cccs2)cc1	-3.2[24.8 µM]	-6.8%[51.4 µM]	?	-3.6%[24.8 µM]	/	/	/
CC(CO)NC(=O)C1C=C2c3cccc4[nH]cc(c34)CC2N(C)C1 (stereo unspecified)	?	31.6µM*	?	-15.0%	142µM*	?	24.4%
O=C(O)Cn1cc(/C=C2\C(=O)NC(=O)N(Cc3ccco3)C2=O)c2ccccc21	?	?	26.9%[46 µM]	?	7.11µM*	39.8%	48.5µM*
Cc1cc(/C=C2\C(=O)NC(=O)N(c3ccccc3)C2=O)c(C)n1-c1ccc(C(=O)O)c(Cl)c1	15.1	?	/	22.9%	7.1%	113µM*	-2.2%
CCN1C(=O)NC(=O)/C(=C\c2cn(CC(=O)O)c3ccccc23)C1=O	27.3	?	/	24.3%	/	/	/
CC1C(=O)OC2CC34C5CC(C(C)(C)C)C36C(OC(=O)C6O)OC4(C(=O)O5)C21O (stereo unspecified)	?	/	/	-1.7%[24.8 µM]	/	/	/
CN1[C@@H]2CC(OC(=O)[C@@H](CO)c3ccccc3)C[C@@H]1[C@H]1O[C@H]12 (stereo partly specified)	3.0	2.6%	?	6.1%	/	/	/
Cc1cc(/C=C2\C(=O)NC(=O)N(c3ccccc3F)C2=O)c(C)n1-c1cc(C(=O)O)cc(C(=O)O)c1	7.9	12.6µM*	/	26.0%	7.97µM*	22.5µM*	24.3µM*
CC1=NN(c2ccccc2)C(=O)/C1=C/c1c(O)[nH]c(=O)[nH]c1=O	-1.3	1.4%	/	21.3%	/	/	/
O=c1[nH]c(O)c(/C=C2\C=NN=C2c2ccccc2)c(=O)[nH]1	5.7	?	-2.4%	3.4%	4.7%	126µM*	48.5µM*
CCc1ccccc1NC(=O)NNS(=O)(=O)c1cc(C)ccc1C	0.4	14.1µM*	/	-1.2%	?	-24.2%	0.0%
